Experimental data reported in PubChem BioAssay AID588692 (Broad Institute, 2011).
Several values for one entry are separate records, joined by “and”; a condition that tells them apart may be missing. Identical values can stand only once. About 830 (0.23%) of roughly 360,000 compounds were called active. This is one part of a sample in which actives are shown more often than they occur.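 Rule for the calls: active = mean luciferase reporter signal, scaled so untreated is 0 and the glycosylation-blocking control 100, at or above a set limit in every replicate; inconclusive = mean reaches the limit but not every replicate does; inactive = mean below the limit.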

Assay: D54 reporter luminescence gain compounds – D54 ERlucT cells, set 2, N-linked glycosylation inhibitor project, primary screen (AID 588692);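 note: luciferase carries N-glycosylation sites so blocking glycosylation raises the light; 0% = median of neutral control wells and 100% = median of 100 nM tunicamycin wells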
Settings: D54 ERlucT glycosylation luciferase reporter, 24 h; at 12.5 µM; hits give high values; percent of 100 nM tunicamycin response

Reporter increase, inactive:
Cc1sc2c(c1C)c(=O)n(-c1ccccc1)c1nncn21 3.73%
N#Cc1cc([N+](=O)[O-])ccc1NCC1CCCO1 (stereo not given) -0.076%
O=C(Cc1ccccc1)Nc1ccc(C(=O)Nc2ccccc2C(=O)O)cc1 1.55%
CCN(CC)C(=O)CSc1nnc(-c2cnccn2)n1-c1ccc(C)cc1 1.32%
Cc1ccc(C(=O)Nc2ccc3c(c2)OCCO3)cc1S(=O)(=O)N1CCOCC1 -2.07%
CSc1ncnc2c1ncn2CCCNCc1ccco1 -1.13%
O=C(Nc1ccc(Cl)cc1)C1Cc2c(-c3ccc4c(c3)OCO4)ccnc2O1 (stereo not given) 1.69%
COc1cccc(CNC(=O)Cn2c(=O)oc3cc(S(=O)(=O)N4CCCCC4)ccc32)c1 -0.785%
Cn1cnc2c1c(=O)n(Cc1ccccc1C#N)c(=O)n2C 1.69%
COc1cc(OC)c2c(-c3cccc(-c4cccc(N)c4)c3)cc(=O)oc2c1 4.55%
COc1ccccc1CNC(=O)CNC(=O)c1cn(-c2ccccc2OC)c(=O)c2ccccc12 1.89%
COC(=O)c1ccc(COC(=O)C2CCN(S(=O)(=O)c3c(Cl)cccc3Cl)CC2)o1 0.74%
C/C(=N\OCC(=O)Nc1ccc(Br)cc1)c1cccs1 2.32%
CC1CCCC(NC(=O)c2cc(-c3ccncc3)nc3ccccc23)C1C (stereo not given) 0.382%
COc1ccc(C)cc1NC(=O)CSc1cccc[n+]1[O-] 1.45%
COc1ccccc1-c1nnc2n1N=C(c1ccc(OC(F)F)c(OCC3CC3)c1)CS2 5.65%
Cc1ccc(S(=O)(=O)N2CCOCC2)cc1NC(=O)c1ccncc1 0.492%
COc1ccc(C(C)C)cc1-c1ccc2nncn2c1 -0.123%
CC1CCCCN1C(=O)Cn1c(=O)oc2cc(S(=O)(=O)N3CCCCC3)ccc21 (stereo not given) -0.145%
CN(CCOc1ccc(CC2SC(=O)NC2=O)cc1)c1ccccn1 (stereo not given) 4.03% and 1.28%
CC1(C)Cc2c(cnn2-c2cccc(F)c2)C(NC(=O)c2cc[n+]([O-])cc2)C1 (stereo not given) 1.53%
CCCc1nc2ccccc2c(C(=O)OCc2nnc(-c3cc(OC)c(OC)c(OC)c3)o2)c1CC 1.91%
CN(CCO)C(=O)c1nc[nH]c1C(=O)N(C)Cc1ccccc1 1.82%
CCN(C(=O)c1cc([N+](=O)[O-])ccc1NCc1cccnc1)c1ccccc1 -2.09%
COc1ccc(C(=O)NCC(c2ccco2)N2CCc3ccccc32)cc1OC (stereo not given) 2.39%
O=C(COC(=O)Cn1cnc2ccccc2c1=O)NCc1ccccc1Cl 0.775%
O=C1/C(=C\c2ccc(O)cc2)CCC1CNc1ccc(Cl)cc1 (stereo not given) 10.4%
CN(C)C(=O)c1coc2nc3ccccc3nc12 0.129%
CSc1cc(C)n(-c2ccccc2C)c(=S)c1C(C)=O -0.347%
CC(C)(Oc1ccc(C2CC2(Cl)Cl)cc1)C(=O)O (stereo not given) 4.07%
Cc1ccc(OCC(=O)Nc2ccc(N3CCN(C(=O)c4ccco4)CC3)cc2)c(C)c1 -5.46%
COc1ccc(-c2ccc(CN3C(CC(C)C)C(=O)N(Cc4cn(CC5CCCCC5)nn4)CCS3(=O)=O)cc2)cn1 (stereo not given) 4.1%
Cc1ccc2c(c1)NC(=O)[C@@]1(C)[C@@H](c3ccccc3)[C@H]3COc4ccc(Cl)cc4[C@@H]3N1C2=O 19.6%
CCCNC(=O)C1(C)CCN(C(=O)c2cc(F)ccc2C)C1 (stereo not given) -0.06%
O=C(N/N=C/C=C/c1ccccc1)C1CC1(c1ccccc1)c1ccccc1 (stereo not given) -0.496%
O=C(NCCCn1ccnc1)c1cc(Br)c(Br)s1 -1.37%
CC1CCN(c2ccc(C(=O)NCc3ccc4c(c3)OCO4)cc2[N+](=O)[O-])CC1 -1.89%
CC(=O)Nc1ccc(SCC(=O)NC(=O)c2ccc(Cl)cc2)cc1 -6.32%
CCCNC(=O)C1(C)CCN(Cc2ccc(Cl)c(Cl)c2)C1 (stereo not given) 0.635%
CC(C)NC(=O)Nc1cccc2c1O[C@H](CN(C)S(=O)(=O)c1cccs1)[C@@H](C)CN([C@H](C)CO)C2=O 0.641%
Cc1ccc2nc(-c3ccncc3)cc(C(=O)Nc3ccc(OC(F)F)cc3)c2c1 -8.25%
CN(C)S(=O)(=O)c1ccc(N2CCCC2)c(C(=O)NCc2ccccc2)c1 -1.02%
Cc1sc2ncnc(SCC(=O)Nc3ccc(CN4CCCC4)cc3)c2c1C -0.51%
CSc1ccc(/C=N/N2CCN(Cc3ccccc3Cl)CC2)cc1 2.53%
COCCn1c(SCC(=O)N2CCCCCC2)nc2c(c1=O)SCC2 2.05%
Cc1cc(C(=O)NC2CC(C)(C)Cc3c2cnn3-c2ccccc2)n[nH]1 (stereo not given) -9.34%
C[C@H](CO)N1C[C@H](C)[C@H](CN(C)CC2CC2)Oc2ccc(NC(=O)CCN3CCOCC3)cc2C1=O 1.29%
Cc1cc(Cl)ccc1N1C(=O)CC(SCCC(=O)O)C1=O (stereo not given) 1.84%
O=C1C(C=NCC2CCCO2)=C(O)c2ccccc21 (stereo not given) -4.51%
Fc1ccc2nc(-c3ccccc3)nc(SCc3nnc(-c4ccccc4)o3)c2c1 -4.84%
Cc1cccc(NC(=O)C(C)N2C(=O)C3C4CC(C(Br)C4Br)C3C2=O)c1 (stereo not given) 2.15%
Cc1cccn2cc(-c3cccc(S(=O)(=O)N4CCCCC4)c3)nc12 -0.565%
O=C1C2C3C=CC(C3)C2C(=O)N1c1ccc(S(=O)(=O)Nc2nccs2)cc1 (stereo not given) -0.133%
Cc1cc2oc(=O)cc(CN(C)Cc3ccccc3)c2cc1Cl 0.116%
Cc1ccc(F)c(S(=O)(=O)NC(=O)C2(C)CCN2C(=O)CCc2cccs2)c1 (stereo not given) 2.26%
CC(C)C[C@H](NC(=O)NCCc1ccc(Cl)cc1)C(=O)O 0.0345%

Reporter increase, active:
COCCCNC(=O)c1cccc2c(-c3ccc(O)c(OC)c3)coc12 31.5%
O=C(COC(=O)Cn1cnc2ccccc21)Nc1cccc2c1C(=O)c1ccccc1C2=O 103%
Cc1ccc(Nc2nc(N)nc(CN3CCN(Cc4ccccc4)CC3)n2)cc1Cl 49%
COC(=O)c1ccc(C(=O)NC2CC(C)(C)Cc3c2cnn3-c2ccc(F)cc2)nc1 (stereo not given) 26.7%
C=CCN(CC=C)S(=O)(=O)c1ccc(C(=O)Nc2nc3c(s2)CCc2ccccc2-3)cc1 55.6%
CN(C)S(=O)(=O)c1ccc(N2CCCC2)c(C(=O)Nc2cccc(F)c2)c1 48.8%
CCN(CC)CCOc1ccc2c(c1)C(=NNC(=O)c1ccccn1)c1cc(OCCN(CC)CC)ccc1-2 68.7%
CN(C)c1ccc(/C=C/C(=O)c2ccc(C(C)(C)C)cc2)cc1[N+](=O)[O-] 32.9%
COc1cccc(C(NC(C)=O)c2nc(-c3ccccc3OC)cs2)c1 (stereo not given) 62.8%
